Source: PubChem BioAssay (The Scripps Research Institute Molecular Screening Center)
A selection: hits, their analogues and other compounds. The true share with any hit is near 0.9%.
PPARg SRC3 recr = agonists of human PPARgamma SRC-3 coactivator recruitment; activation, % at 8 µM; 200,000 tested, 0.26% active; P37231; biochemical PPARgamma/SRC-3 coactivator recruitment assay; in the data active = activation above about 23%
Target sequence (P37231 whole entry, looked up): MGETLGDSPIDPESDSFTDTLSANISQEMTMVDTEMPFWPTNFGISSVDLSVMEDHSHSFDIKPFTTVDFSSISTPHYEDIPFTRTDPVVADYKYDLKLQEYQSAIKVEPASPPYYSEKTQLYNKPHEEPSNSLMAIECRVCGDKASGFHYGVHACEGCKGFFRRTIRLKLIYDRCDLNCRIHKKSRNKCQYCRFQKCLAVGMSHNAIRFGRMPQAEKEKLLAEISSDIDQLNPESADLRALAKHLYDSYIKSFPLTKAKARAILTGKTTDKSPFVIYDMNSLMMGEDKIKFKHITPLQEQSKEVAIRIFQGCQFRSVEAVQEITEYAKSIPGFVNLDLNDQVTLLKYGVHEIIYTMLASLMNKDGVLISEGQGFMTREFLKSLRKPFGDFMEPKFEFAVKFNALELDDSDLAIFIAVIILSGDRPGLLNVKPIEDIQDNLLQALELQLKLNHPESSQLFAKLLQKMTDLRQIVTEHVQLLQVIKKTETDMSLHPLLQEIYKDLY
SRC3 TRFRET art = TR-FRET artefact, counter-screen to PPARgamma/SRC-3 agonist assay | PPARgamma/SRC-3 format; stronger effect = higher value | TR-FRET ratio at 8 µM | 99,000 tested, 0.39% active
SRC1 TRFRET art = TR-FRET artefact, counter-screen to PPARgamma/SRC-1 agonist assay; TR-FRET detection artefact counter-screen, emission ratio; stronger effect = higher value; TR-FRET ratio at 8 µM; 99,000 tested, 0.34% active; AID 1051; in the data active = TR-FRET ratio above about 2300
PPARg SRC-1 ag = agonists of human PPARgamma SRC-1 coactivator recruitment; PPARgamma-SRC-1 coactivator recruitment biochemical assay; 200,000 tested, 0.41% active; activation, % at 8 µM; AID 631; P37231; in the data active = activation above about 19%
SRC2 TRFRET art = TR-FRET artefact, counter-screen to PPARgamma/SRC-2 agonist assay; 200,000 tested, 0.4% active; stronger effect = higher value; TR-FRET ratio at 8 µM
PPARg SRC2 recr = PPARgamma-driven SRC-2 recruitment agonism; P37231; PPARgamma LBD-SRC-2 recruitment, biochemical; activation, % at 8 µM; 200,000 tested, 0.34% active; AID 1032; in the data active = activation above about 22%
A number is an active result; – = inactive; · = no result shown. Rule as the data show it, unless noted: active = TR-FRET ratio above about 2000; inactive = the rest.

SMILES	PPARg SRC3 recr	SRC3 TRFRET art	SRC1 TRFRET art	PPARg SRC-1 ag	SRC2 TRFRET art	PPARg SRC2 recr
COc1cccc(/C=N/NC(=O)c2csc(-n3nc(C)cc3C(F)(F)F)n2)c1	26.7	·	·	–	–	–
CCn1c(O)c(C=Nc2ccccc2)oc1=S	–	·	·	–	1976	–
CCOC(=O)c1oc2ccc(S(=O)(=O)N3CCC(C)CC3)cc2c1C	–	·	·	46	–	–
CC(=O)N1N=C(c2cccs2)CC1c1ccc(C)o1 (stereo unspecified)	–	–	2339	–	–	–
COc1cc2nc(CN(C)Cc3ccc(OC)c(OC)c3OC)[nH]c(=O)c2cc1OC	–	–	–	–	–	–
Cn1c(/C(C#N)=C(\O)COc2ccc3ccccc3c2)nc2ccccc21	–	–	–	–	2360	32
COc1cc(C2C(C(=O)c3ccc(C)o3)=C(O)C(=O)N2c2cc(C)on2)ccc1O (stereo unspecified)	–	·	·	–	–	–
CSc1cc(-c2ccc(Cl)cc2)[nH]c(=O)c1C#N	–	–	–	–	–	–
Brc1ccc(C=Nc2ccc(Nc3ccccc3)cc2)s1	–	–	–	–	–	29
O=C1c2cccc(OCC(=O)N3CCCc4ccccc43)c2CCN1Cc1ccccc1	–	–	–	23.6	–	–
O=C(COC(=O)c1sc2ccccc2c1Cl)NC1CCCCC1	–	–	–	–	4050	114.7
O=C(NCc1n[nH]c(=S)n1-c1ccc(Br)cc1)c1ccc(S(=O)(=O)N2CCCC2)cc1	–	–	–	–	–	–
COc1ccc(OC)c(NC(=O)CSc2nnc(-c3cccnc3)s2)c1	–	–	–	–	–	–
Cc1ccc2oc3nc(C)c(C(=O)Nc4cccc(C(F)(F)F)c4)cc3c(=O)c2c1	–	·	·	–	–	–
COc1ccc(CCn2c(-c3ccc(Cl)cc3)n[nH]c2=S)cc1OC	–	–	–	–	–	–
COc1cc(-c2nc3ccccn3c2/N=C/c2cccc(OC)c2O)ccc1O	–	–	–	–	2175	–
Cc1cc(C)c(S(=O)(=O)NCc2ccc3c(c2)cc(C)n3C)c(C)c1	–	·	·	–	2083	–
Cc1cccc(NS(=O)(=O)c2ccc3c(c2)Cc2cc(S(=O)(=O)Nc4cccc(C)c4C)ccc2-3)c1C	–	–	–	–	–	–
O=C(Cn1c(=S)[nH]c2ncccc2c1=O)NCCc1ccccc1	–	–	2328	–	–	–
CCc1ccc(N/C(N)=N/c2nc(CSc3ccccn3)cc(=O)[nH]2)cc1	–	2114	–	–	–	–
Cc1nn(-c2ccccn2)c2c1-c1nc(N3CCOCC3)ncc1CC2	–	·	·	22	–	–
N#Cc1c(-c2cccnc2)c2c([nH]c1=S)CCCC2	–	·	·	–	–	–
Nc1nc2ccc(N3CCOCC3)cc2s1	–	·	·	25	–	–
C#CC1(NC(=O)NCCCC)CCCCC1	–	–	–	–	–	–
Cc1cnc(NC(=O)c2ccc(OCC3CCCO3)cc2)s1 (stereo unspecified)	–	–	–	–	–	–
SMILES	PPARg SRC3 recr	SRC3 TRFRET art	SRC1 TRFRET art	PPARg SRC-1 ag	SRC2 TRFRET art	PPARg SRC2 recr
Cn1c(C(=O)NCc2ccco2)cc2c(=O)[nH]c3ccccc3c21	–	–	2510	23	–	–
C=CCN1C(=O)SC(Cc2cccc(OC)c2O)C1=O (stereo unspecified)	–	–	–	–	–	–
COc1ccc(C2=NN(C(=O)CN3CCCCC3)C(c3ccc(C)cc3)C2)cc1 (stereo unspecified)	–	–	–	–	–	–
CC(=O)c1cc(OC(=O)c2ccncc2)ccc1OC(=O)c1ccncc1	–	·	·	–	–	–
Cc1ccc([N+](=O)[O-])cc1N(CC(=O)Nc1ccc(S(=O)(=O)Nc2cccc(C(F)(F)F)c2)cc1)S(C)(=O)=O	–	–	–	–	–	–
COc1cnn(-c2ccccc2)c(=O)c1SCc1ccc(Cl)cc1Cl	–	·	·	–	–	–
CC(=O)C(Sc1ncnc2sc3c(c12)CCCC3)C(C)=O	–	–	–	–	–	–
O=C(Nc1nonc1NC(=O)c1cccs1)c1cccs1	–	–	–	–	–	–
Cc1cc(C)c(S(=O)(=O)NCCn2c(C)cc3ccccc32)c(C)c1	–	·	·	–	2078	–
CCOc1ccc(-n2nc3c(=O)[nH]nc(C)c3c2C)cc1	–	–	–	–	–	–
Cc1ccc(C(=O)N/C(=C\c2ccccc2)C(=O)NCCCn2ccnc2)cc1	–	–	–	–	–	–
CCOc1ccc(-n2nc3c(=S)[nH]nc(C)c3c2C)cc1	–	2186	–	–	–	–
O=C(c1cc(-c2ccccn2)nc2c(Cl)cccc12)N1CCN(C(=O)C2CCCO2)CC1 (stereo unspecified)	–	·	·	–	–	–
CCOCCCNCc1ccc(OC)c(OC)c1	–	·	·	–	2500	34
Oc1c(Br)cc(Br)cc1C=NCc1ccccc1	–	–	–	–	–	–
COc1ccc(N2CCN(C(=O)c3cccnc3)CC2)c([N+](=O)[O-])c1	–	–	–	–	–	–
CC(C)C(C)NC(=O)CSc1nc2scc(-c3ccco3)c2c(=O)n1-c1ccccc1 (stereo unspecified)	–	·	·	–	–	–
Cc1nnc(NC(=O)c2nn(CC(C)C)c(=O)c3ccccc23)s1	–	–	2336	–	–	–
CCC(C)NS(=O)(=O)c1ccc(OCC(=O)NCc2cccnc2)cc1 (stereo unspecified)	–	·	·	–	–	–
CCOc1ccc(CCNC(=O)COc2cc(=O)n(C)c3ccccc23)cc1OCC	–	–	–	–	–	–
Cc1cccc2nc(-c3ccccc3)nc(N3CCC(O)(c4ccc(Cl)cc4)CC3)c12	–	–	–	–	2045	–
O=C(CNC(=O)c1cccs1)OCC(=O)c1ccc2ccccc2c1	–	·	·	–	–	–
Cc1ccc(/C=N/N2CCN(c3ccc(Cl)cc3)CC2)o1	–	·	·	–	–	–
COc1ccc(-c2csc(NC(=O)C3=NN(c4ccccc4)C(=O)CC3)n2)cc1	–	–	–	–	–	–
Cc1c(C(=O)OCC(=O)c2ccc3c(c2)OCCO3)oc2ccccc12	–	·	·	–	2066	–
CCSc1oc(-c2ccccc2)nc1S(=O)(=O)c1ccccc1	–	·	·	–	–	–
O=C(CCNC(=O)c1ccccc1Cl)Nc1nnc(C2CC2)s1	–	–	–	–	–	–
CN(CP(=O)(O)CN(C)S(C)(=O)=O)S(C)(=O)=O	–	·	·	21	–	–
N#Cc1ccccc1Sc1ccccc1C(=O)OCC(=O)NC12CC3CC(CC(C3)C1)C2	–	3416	2330	–	2682	–
